Data taken from PubChem BioAssay (NCATS).
Results filed as inconclusive are left out. The source made the active and inactive calls. The call rests on the fitted dose curve; in most records, active means well fitted curve in the direction sought with a large enough effect; inconclusive means small, poorly fitted or top-dose-only effect, or another doubt; inactive means no such curve, though single readings can be large; an effect the other way counts as inactive or inconclusive.

Experiments:
[1] = target: Protein phosphatase 1D (Homo sapiens) (UniProt O15297); assay: RapidFire Mass Spectrometry qHTS Assay for Modulators of WT P53-Induced Phosphatase 1 (WIP1) (AID 1347424);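 further: amount of dephosphorylated VEPPL-S-QETFS peptide product formed by WIP1; series mostly up to about 63 µM; plate controls were DMSO wells for no effect and GSK830371 inhibitor control at 10 µM for full effect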
In short: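 RapidFire mass spectrometry measured dephosphorylated peptide after 5 min room-temperature reaction of 2 uM VEPPL-pS-QETFS with 10 nM WIP1 (50 mM Tris-HCl pH 7.5, 30 mM MgCl2, 0.1 mM EGTA, BSA), following 1 hr compound preincubation; 1 uM isotope-labelled product standard.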

[2] = target: Protein phosphatase 1D (Homo sapiens) (UniProt O15297); assay: Rhodamine-PBP qHTS Assay for Modulators of WT P53-Induced Phosphatase 1 (WIP1) (AID 1347425); further: % of control where 0% means no effect
In short: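 WIP1 (5 nM final) was preincubated with compound for 1 hour at room temperature. It then dephosphorylated 10 uM VEPPL-pS-QETFS peptide in Tris-HCl pH 7.5 with 30 mM MgCl2. Released Pi was detected by 10 uM Rh-PBP fluorescence (ex 525/em 598 nm) read at 1-min intervals for 11 min, as delta f1 - f0.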

[3] = Primary qHTS for inhibitors of La Crosse Virus (LACV) - induced cell death in SH-SY5Y cells (AID 1508616);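 further: top concentration of the series differs between compounds; 0% = infected DMSO wells and 100% = uninfected DMSO wells; higher means more rescue of cells from virus-induced death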
In short: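 Screening measures cell viability in LACV-infected SH-SY5Y cultures. Compound was added before virus (0.01 MOI), and ATP was detected by luminescence 6 days later.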

[4] = target: Calcium and integrin-binding protein 1 (Homo sapiens) (UniProt Q99828); assay: Primary qHTS for Identification of Calcium Integrin Binding Protein 1 (CIB1) Competitor (AID 1508620);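 further: GST tagged CIB1 binding a fluorescein labelled alphaIIb integrin peptide tracer; top concentration of the series differs between compounds; on the % scale 0 is the no-effect control and ±100 the full control effect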
In short: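 CIB1-GST (1 uM final) and compound incubated 15 min at room temperature before adding FITC-alphaIIb peptide tracer (100 nM final). Competition for binding read by fluorescence polarization (ex 480, em 540) after another 15 min at room temperature.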

[5] = qHTS to identify inhibitors of the type 1 interferon - major histocompatibility complex class I in skeletal muscle: primary screen against the NCATS Mechanism Interrogation Plate v5.0 (MIPE) Libary (AID 1347411);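 further: plate controls were vehicle for no effect and reference inhibitor for full effect; nearly all actives have a fitted effect of over 65% in size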
In short: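 IFN-beta-driven (4 ng/ml) HLA-B-HiBit expression in CRISPR-tagged C25cl48 myoblasts; compounds 11-pt, 1:3, max 46 uM, 24 hr exposure; lytic NanoLuc complementation luminescence.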

[6] = target: Calcium and integrin-binding protein 1 (Homo sapiens) (UniProt Q99828); assay: Validation qHTS for Identification of Calcium Integrin Binding protein 1 (CIB1) Competitor (AID 1508618); further: on the % scale 0 is the no-effect control and ±100 the full control effect
In short: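 Fluorescence polarization with 1 uM CIB1-GST and 100 nM FITC-alphaIIb peptide in HEPES pH 7.4, NaCl, 5 mM CaCl2, Tween20. Compounds at up to 114 uM final, preincubated with protein 15 min; read after 15 min more at RT.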

[7] = target: Single-stranded DNA cytosine deaminase (Homo sapiens) (UniProt Q9GZX7); assay: Validation qHTS assay for inhibitors of Activation Induced Cytidine Deaminase (AID): AID signal (AID 1347429); further: on the % scale 0 is the no-effect control and ±100 the full control effect
In short: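 Compounds (up to 114 uM final) are tested against AID plus UDG using DJC20/DJC23 FRET substrate. Reactions incubate 4 hr at room temperature, receive NaOH for 30 min, and are read at Ex 540/Em 590 nm.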

[8] = Validation qHTS assay for inhibitors of Activation Induced Cytidine Deaminase (AID): UDG Counterscreen signal (AID 1347427); further: 0% is about no effect
In short: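 Fluorescence at 560 nm excitation, 665 nm emission reports UDG signal after 250 mM NaOH (2x) addition and 30 min. Enzymes (AID 1 uM, UDG 2 U/mL, at 4/3x) preincubated 10 min with compound, then 4 h with 4x 250 nM DJC20/DJC23 substrate at room temperature.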

Chain of Single-stranded DNA cytosine deaminase (Homo sapiens) (Q9GZX7 whole entry, looked up): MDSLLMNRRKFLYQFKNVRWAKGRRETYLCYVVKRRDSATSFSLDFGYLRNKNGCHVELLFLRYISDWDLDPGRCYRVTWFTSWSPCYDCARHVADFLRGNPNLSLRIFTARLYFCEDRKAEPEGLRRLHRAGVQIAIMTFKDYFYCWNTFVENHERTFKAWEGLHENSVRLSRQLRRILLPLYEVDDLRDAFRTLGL
Chain of Protein phosphatase 1D (Homo sapiens) (O15297 whole entry, looked up): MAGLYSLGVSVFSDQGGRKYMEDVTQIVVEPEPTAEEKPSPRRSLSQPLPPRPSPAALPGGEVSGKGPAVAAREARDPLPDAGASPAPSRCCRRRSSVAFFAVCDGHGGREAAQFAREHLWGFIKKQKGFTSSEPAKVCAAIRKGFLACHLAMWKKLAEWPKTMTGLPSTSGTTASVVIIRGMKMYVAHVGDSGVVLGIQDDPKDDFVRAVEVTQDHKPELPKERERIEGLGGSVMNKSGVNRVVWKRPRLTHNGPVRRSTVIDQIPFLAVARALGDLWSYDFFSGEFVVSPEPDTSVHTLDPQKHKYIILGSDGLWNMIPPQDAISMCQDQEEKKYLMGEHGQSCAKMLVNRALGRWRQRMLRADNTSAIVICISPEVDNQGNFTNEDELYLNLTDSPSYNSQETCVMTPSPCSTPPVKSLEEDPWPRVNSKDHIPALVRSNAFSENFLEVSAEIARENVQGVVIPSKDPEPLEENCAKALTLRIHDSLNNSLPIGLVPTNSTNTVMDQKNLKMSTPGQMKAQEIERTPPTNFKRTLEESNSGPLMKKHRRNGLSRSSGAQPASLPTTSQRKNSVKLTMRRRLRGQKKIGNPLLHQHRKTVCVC
Chain of Calcium and integrin-binding protein 1 (Homo sapiens) (Q99828 whole entry, looked up): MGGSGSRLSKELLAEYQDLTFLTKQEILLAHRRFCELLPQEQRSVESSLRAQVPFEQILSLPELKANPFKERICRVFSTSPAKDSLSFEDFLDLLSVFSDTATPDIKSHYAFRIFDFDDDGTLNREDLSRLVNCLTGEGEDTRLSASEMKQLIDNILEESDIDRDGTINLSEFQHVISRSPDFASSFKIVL

Nc1ccc(C(=O)O)c(O)c1
inactive: Potency [1] | outcome [2] | Potency [3] | Potency [4]

CN(C)CCn1nnnc1SCC1=C(C(=O)O)N2C(=O)[C@@H](NC(=O)Cc3csc(N)n3)[C@H]2SC1
inactive: Potency [1] | outcome [2] | Potency [3] | Potency [4]

O=C(Nc1ccc2c(c1)CCN(Cc1ncn[nH]1)C2)c1ccccc1-c1ccc(C(F)(F)F)cc1
inactive: Potency [5] | outcome [6] | Potency [4]

CC(C)OC(=O)c1cc(C(=O)OC(C)C)cc([N+](=O)[O-])c1
inactive: Potency [1] | outcome [2] | Potency [3] | Potency [4]

O=C(CS)Nc1ccccc1
inactive: Potency [1] | outcome [2]

O=C(OCc1ccccc1)c1ccccc1
inactive: Potency [1] | outcome [2] | Potency [3]

C[N+]1(C)[C@@H]2CC(OC(=O)[C@H](CO)c3ccccc3)C[C@H]1[C@@H]1O[C@@H]12 (some centres undefined)
inactive: Potency [5] | Potency [1] | outcome [2] | Potency [4]

O=C(O)Cc1ccc(-c2ccccc2)cc1
inactive: Potency [1] | outcome [2] | Potency [3] | Potency [4]

O=C1NC(=O)/C(=C/c2ccc3nccnc3c2)S1
inactive: Potency [5] | Potency [7] | Potency [3]

O=c1cc(-c2ccccc2)oc2ccccc12
inactive: Potency [1] | outcome [2] | Potency [3] | Potency [4]

CC1(C)S[C@@H]2[C@H](NC(=O)[C@H](N)c3ccccc3)C(=O)N2[C@H]1C(=O)O
inactive: Potency [1] | outcome [2] | Potency [3]

CN1CCN(c2cc3c(nn2)Oc2ccccc2N3C)CC1
inactive: Potency [1] | outcome [2] | activity change [3] 13.6% [at 1.78 µM] | Potency [4]

CCC1C(=O)OCC1Cc1cncn1C (centres undefined)
inactive: Potency [1] | outcome [2] | Potency [8] | Potency [7] | Potency [3] | outcome [6] | Potency [4]
